gsp antag: qHTS for Antagonists of gsp, the Etiologic Mutation Responsible for Fibrous Dysplasia/McCune-Albright Syndrome: qHTS; gsp-mutant cells, cAMP HTRF, 30 min; Potency, µM (highest dose often 76.9 µM), without a hit: at the top dose activity change, negative = inhibition, hits mostly inhibitors; AID 624288, 2012; 340,000 compounds, 0.4% hits; calls by dose curve; cell line not stated here;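 further: intracellular cAMP measured with PDE inhibitor Ro 20-1724 present during compound exposure; potency means the concentration at half of the fitted maximal effect; on the % scale 0 is the no-effect control and ±100 the full control effect; nearly all actives have a fitted effect of over 65% in size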
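HTRF cAMP measurement after 30 min RT detection following 30 min, 37C compound treatment alongside […] (added as 300 uM solution) in G418-selected cells seeded at 2000/well and grown 16–24 h.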
KCNH2 3.1 block: qHTS for Inhibitors of KCHN2 3.1: Mutant qHTS | Potassium voltage-gated channel subfamily H member 2, brain isoform KCNH2 3.1 (human) | U2OS KCNH2 3.1, thallium flux FluxOr; active compounds read low | activity change, % (tested at about 1.8 µM) | 340,000 compounds, 0.95% hits | AID 720553, 2013;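 active means maximum activity change below -70%; inconclusive means maximum activity change from -70% to -50%; inactive means maximum activity change above -50%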;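 further: thallium influx rate constant from kinetic fluorescence after stimulation buffer; on the % scale 0 is the no-effect control and ±100 the full control effect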
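Thallium flux via FluxOr fluorescence (Red40 quencher, 45 min loading) in U2OS cells virally expressing the KCNH2 3.1 isoform (1.77 x 10^8 /mL virus, overnight at 37 C). Rate constants from 2-min kinetic reads post-stimulation, normalised to positive and negative controls.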
Glioma ERSR ind: qHTS for Inducers of the Endoplasmic Reticulum Stress Response (ERSR) in Human Glioma: qHTS; U87-MG GRP78 promoter luciferase reporter, 16 h; Potency, µM, for the others: top-dose activation, usual class: activators; 420,000 compounds, 0.02% hits; active means well fitted activation curve with a large enough effect; inconclusive means small, poorly fitted or top-dose-only effect; inactive means no such curve, though single readings can be large or run the other way; further: potency means the concentration at half of the fitted maximal effect; series mostly up to about 76 µM; % of control where 0% means no effect; nearly all actives have a fitted effect of over 35% in size
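Stably transfected U87-MG glioma cells carrying a GRP78-based luciferase sensor; 16 h compound incubation. Luminescence end-point read 10 min after Bright-Glo addition at room temperature.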
hERG WT inh: qHTS for Inhibitors of KCHN2 3.1: Wildtype qHTS | Voltage-gated inwardly rectifying potassium channel KCNH2 (Homo sapiens), Q12809 | U2OS, BacMam KCNH2, thallium flux FluxOr; active compounds read low | activity change, % at 1.84 µM | 340,000 compounds, 0.37% hits | AID 720551, 2013;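 active means maximum activity change below -70%; inconclusive means maximum activity change between -70% and -50%; inactive means maximum activity change above -50%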; further: on the % scale 0 is the no-effect control and ±100 the full control effect
Target sequence (Q12809 whole entry, looked up): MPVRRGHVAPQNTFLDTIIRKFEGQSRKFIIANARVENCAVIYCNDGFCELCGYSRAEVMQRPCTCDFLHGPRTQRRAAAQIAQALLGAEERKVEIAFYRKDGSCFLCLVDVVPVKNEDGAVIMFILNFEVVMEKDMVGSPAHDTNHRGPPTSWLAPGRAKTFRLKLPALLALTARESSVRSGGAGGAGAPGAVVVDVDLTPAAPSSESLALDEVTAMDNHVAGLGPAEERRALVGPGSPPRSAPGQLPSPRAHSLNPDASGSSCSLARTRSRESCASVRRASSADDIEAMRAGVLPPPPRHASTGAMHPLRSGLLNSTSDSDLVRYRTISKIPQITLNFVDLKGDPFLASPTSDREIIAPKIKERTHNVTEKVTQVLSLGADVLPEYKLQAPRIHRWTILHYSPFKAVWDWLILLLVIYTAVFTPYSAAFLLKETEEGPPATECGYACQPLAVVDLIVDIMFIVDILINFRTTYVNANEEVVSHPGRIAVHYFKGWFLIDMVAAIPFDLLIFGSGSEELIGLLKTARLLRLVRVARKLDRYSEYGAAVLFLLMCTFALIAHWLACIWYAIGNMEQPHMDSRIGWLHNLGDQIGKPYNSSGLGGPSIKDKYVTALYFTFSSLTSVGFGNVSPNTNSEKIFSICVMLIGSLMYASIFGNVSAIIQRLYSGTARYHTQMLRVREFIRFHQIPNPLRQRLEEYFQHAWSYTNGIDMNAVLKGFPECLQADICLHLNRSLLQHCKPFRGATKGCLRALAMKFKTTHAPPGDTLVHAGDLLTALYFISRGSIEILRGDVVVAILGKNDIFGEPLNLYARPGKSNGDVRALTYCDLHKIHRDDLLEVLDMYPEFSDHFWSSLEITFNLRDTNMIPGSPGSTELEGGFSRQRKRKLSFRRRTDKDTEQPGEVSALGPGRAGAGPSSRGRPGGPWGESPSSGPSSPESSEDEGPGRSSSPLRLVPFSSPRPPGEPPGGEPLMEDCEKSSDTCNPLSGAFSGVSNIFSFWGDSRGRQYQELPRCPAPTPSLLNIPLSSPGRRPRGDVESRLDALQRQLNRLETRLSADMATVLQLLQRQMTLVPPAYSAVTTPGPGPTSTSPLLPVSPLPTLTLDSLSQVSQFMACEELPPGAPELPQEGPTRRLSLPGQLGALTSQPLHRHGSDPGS
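U2OS cells were transduced with wild-type KCNH2 virus (2.03 x 10^8 / mL) for 4 h at room temperature, then cultured overnight at 37 C. Thallium flux was read with FluxOr dye. Rate constants were normalized to DMSO controls.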
gsp agonist: qHTS for Agonist of gsp, the Etiologic Mutation Responsible for Fibrous Dysplasia/McCune-Albright Syndrome: qHTS; gsp mutant cells, cAMP HTRF, 30 min; Potency, µM (top dose mostly 76.9 µM), without a hit: at the highest dose activation (cAMP increase), most hits filed as activators; 340,000 compounds, 0.13% hits; AID 624287, 2012; active means well fitted activation curve with a large enough effect; inconclusive means small, poorly fitted or top-dose-only effect, or another doubt; inactive means no such curve, though single readings can be large or run the other way; cell line not stated here;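 further: phosphodiesterase inhibitor Ro 20-1724 added with compounds to block cAMP breakdown; potency means the concentration at half of the fitted maximal effect; nearly all actives have a fitted effect of over 60% in size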
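Cells in DMEM/10% FBS with G418 were pretreated with compounds in DMSO plus […] (300 uM stock) for 30 min at 37C. cAMP was measured by HTRF (cAMP-d2 plus anti-cAMP antibody-K) after 30 min at room temperature.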
pAkt inh: HTS Assay for Inhibitors of Akt Phophorylation: Primary Screen; Neuro2A IGF-stimulated pAkt S473 HTRF, 20 min; active compounds read low; activity change, % for hits at 50 µM; 360,000 compounds, 0.32% hits; AID 651550, 2012; in the data active means activity change below about -80%; inconclusive means mostly about -51% to -80%; further: on the % scale 0 is the no-effect control and ±100 the full control effect
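Neuro2A cells in DMEM with 0.5% FBS, overnight at 37 deg C, given compound at single 50 µM final, then IGF (6 nM final) for 20 min at 37 deg C. Lysed; phospho-Akt Ser473 by HTRF after 24 h, 665/615 ratio.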
* = called active by the depositor; i = inactive; u = inconclusive; x = no result given; [ ] = dose if it differs, or a comment. A selection: hits, their analogues and other compounds. The true share with any hit is near 1.6%.

SMILES	gsp antag	KCNH2 3.1 block	Glioma ERSR ind	hERG WT inh	gsp agonist	pAkt inh
COc1cccc(Cc2nc3cccnc3n2C2CCN(Cc3ccc(C)s3)CC2)c1	x	x	-6.8%	x	x	x
O=C(Nc1cccc(C(F)(F)F)c1)c1cc2c(=O)c3ccccc3oc2nc1C(F)(F)F	-1.3%	13.4	-3.4%	-12.1	-0.3%	i
CCOC(=O)C1CCN(Cc2cc(Cl)c3ccccc3c2O)CC1	4.3%	-3.0	28.2µM*	-5.3	-18.6%	i
c1cc2[nH]snc2c2nc(C3CC3)nc12	5.0%	-2.2	0.7%	-3.3	25.1µM*	i
CN(Cc1cnc2ccccn12)C(=O)c1cc(NC(=O)c2ccccc2)cc2ncn(C3CCCC3)c12	x	x	-0.6%	x	x	x
CCCCc1cc(O)c(CCCC)c(O)c1	3.5%	x	22.4µM*	-2.7	13.8%	i
CCOc1ccc(/C=C2\SC(=S)N(N3C(=O)C4CC4C3=O)C2=O)cc1 (stereo not given)	-16.7%	-99.0*	-1.4%	-5.7	-3.9%[15.4 µM]	i
O=C(NCCCn1ccnc1)c1cc(-c2ccc(Cl)cc2)nc2ccccc12	-1.9%	-81.8*	0.9%	-79.2*	-10.4%	i
Cc1ncc2c(c1CNC(=O)CN1CCCC1)CCN(C(=O)c1ccc(F)cc1F)C2	x	x	-5.8%	x	x	x
O=C(C[n+]1csc2ccccc21)c1ccc(I)cc1	x	x	-6.0%	x	x	x
COc1ccc(-c2nnc3sc(-c4ccco4)nn23)cc1OC	2.0%	4.6	-2.1%	-10.4	0.2%	i
O=S(=O)(NCCNCC=Cc1ccc(Br)cc1)c1cccc2cnccc12	x	x	-4.8%	x	x	x
Cc1cccc(NC(=O)COc2ccccc2C(=O)NC(C)c2ccccc2)c1 (stereo not given)	28.2µM*	2.9	-6.1%	7.2	-20.2%	i
CCN(CC)c1ccc(/C=C(/C#N)c2nc3ccc(C)cc3[nH]2)c(OC(C)C)c1	4.4%	u	-0.7%	-70.3*	-29.6%	x
O=S1(=O)CCN2C(Cc3ccc(SC(F)F)cc3)=CSC2=N1	31.6µM*	-13.7	1.8%	-9.6	u	i
O=C(NCC1CCC2(CCN(Cc3c[nH]c4ccccc34)CC2)O1)C1CCOCC1 (stereo not given)	x	x	0.8%	x	x	x
O=C(/C=C/c1ccc(O)c(O)c1)c1ccc(O[C@@H]2O[C@H](CO)[C@@H](O)[C@H](O)[C@H]2O)c(O)c1O	x	x	-3.1%	x	x	x
CC(C)c1c(C(=O)N2CCN(CCO)CC2)cnn1-c1nccc(-c2cccs2)n1	x	x	-5.5%	x	x	x
Cc1cccc(-c2nnc(C(C)Nc3cccc(C(=O)NC4CC4)c3)o2)c1 (stereo not given)	x	-72.8*	-3.3%	6.7	-34.0%	i
COc1ccc(C(=O)c2c(-c3ccc(OC)cc3)oc3ccccc23)cc1	-9.4%	-70.7*	0.0%	-12.9	33.9%	i
Cc1c(CN2CCOc3ccc(C(C)(O)COc4ccccc4)cc3C2)cnn1C (stereo not given)	x	x	-2.4%	x	x	x
Cc1ccc(C)c(N2CCN(C(=O)Nc3ccc4c(c3)N(C)C(=O)CS4)CC2)c1	39.8µM*	-2.6	-3.4%	-0.5	16.4%	i
O=C(COC(=O)c1ccccc1OCCOc1ccccc1)Nc1ccccc1Br	x	x	0.0%	x	x	x
Cc1ccc(-c2nc3cc(NC(=O)C(C)C)ccc3o2)cc1	-6.5%[15.4 µM]	-12.3	-1.1%	2.3	21.0%	i
COc1ccc(N2CCN(C(=O)c3ccc(C)c(NC(=O)C4=C(C)OCCS4)c3)CC2)cc1	-2.5%	2.0	2.1%	-9.6	-5.0%	i
CC(c1ccon1)N(C)C(=O)c1cnn(-c2ncc3c(n2)-c2ccccc2CC3)c1C1CC1 (stereo not given)	x	x	11.3%	x	x	x

Screens (PubChem)
